# Laboratory results: PubChem BioAssay (NCATS)
# Records with an inconclusive call do not appear. The source made the active and inactive calls. The call rests on the fitted dose curve.
# Assay: Primary qHTS for inhibitors of MERS-S pseudo-typed particle cell entry (AID 1479149); further: nearly all actives have a fitted effect of over 60% in size
# Conditions: MERS-S pseudotyped particle entry, luciferase; series mostly up to 57.1 µM; activity change, negative = inhibition: at the top concentration
# On the % scale 0 is the no-effect control and ±100 the full control effect; potency means the concentration at half of the fitted maximal effect.
SMILES,Potency,outcome,"activity change, negative = inhibition"
CCCCCCc1ccc(O)cc1O,0.891 µM (active),,
CN(C)c1ccc(C(=C2C=CC(=[N+](C)C)C=C2)c2ccc(N(C)C)cc2)cc1,1.12 µM (active),,
CNC[C@H](O)c1ccc(O)c(O)c1,,inactive [at 26.4 µM],
C1CCC(C(CC2CCCCN2)C2CCCCC2)CC1 (stereo not drawn),10 µM (active),,
Cc1cc2nc3ccc(=[N+](C)C)cc-3sc2cc1N,17.8 µM (active),,
O=C(Nc1ccc([N+](=O)[O-])cc1Cl)c1cc(Cl)ccc1O,2 µM (active),,
OC[C@H]1O[C@@H](n2cnc3c(=S)nc[nH]c32)[C@H](O)[C@@H]1O,,inactive,
COc1ccc(-c2nc3ccc(C4=NNC(=O)CC4C)cc3[nH]2)cc1 (stereo not drawn),,,-2.4% (inactive)
CN(C)c1ccc(C(=C2C=CC(=[N+](C)C)C=C2)c2ccccc2)cc1,0.891 µM (active),,
O=C(O)c1cccc(-c2noc(-c3ccccc3F)n2)c1,,inactive,

# Assay: Primary qHTS for Vero E6 cytotoxicity: counterscreen for inhibitors of SARS-S pseudo-typed particle cell entry (AID 1479150)
# Conditions: cell viability; series mostly up to 57.1 µM; activity change, negative = cytotoxicity: at the top concentration
SMILES,outcome,"activity change, negative = cytotoxicity",Potency
CC(C)(C)c1ccc(C(O)CCCN2CCC(C(O)(c3ccccc3)c3ccccc3)CC2)cc1 (stereo not drawn),inactive,,
CCOC(=O)C1=C[C@]2(CC)CCCN3CCc4c(n1c1ccccc41)[C@@H]32,inactive,,
CC(C)=CCC/C(C)=C/CC/C(C)=C/C(=O)OCC(=O)[C@@]1(O)CC[C@H]2[C@@H]3CCC4=CC(=O)C=C[C@]4(C)[C@H]3[C@@H](O)C[C@@]21C,inactive,,
CCCC(=O)O[C@]1(C(=O)CCl)[C@@H](C)C[C@H]2[C@@H]3CCC4=CC(=O)C=C[C@]4(C)[C@@]3(F)C(=O)C[C@@]21C,,-0.624% (inactive),
CCCCCCc1ccc(O)cc1O,,4.1% (inactive),
CN1C[C@H](C(=O)N[C@]2(C)O[C@@]3(O)[C@@H]4CCCN4C(=O)[C@H](Cc4ccccc4)N3C2=O)C[C@@H]2c3cccc4[nH]cc(c34)C[C@H]21,inactive,,
CCCCOc1cc(C(=O)OCCN(CC)CC)ccc1N,inactive,,
N=C(N)c1ccc2cc(OC(=O)c3ccc(N=C(N)N)cc3)ccc2c1,,-0.252% (inactive),
CNC[C@H](O)c1ccc(O)c(O)c1,,1.03% [at 26.4 µM] (inactive),
CC[C@H](c1ccc(O)cc1)[C@@H](CC)c1ccc(O)cc1,inactive,,
CCN(CC)CCCN(c1ccccc1)C1Cc2ccccc2C1,,-4.81% (inactive),
CCN(CCCCOC(=O)c1ccc(OC)c(OC)c1)C(C)Cc1ccc(OC)cc1 (stereo not drawn),,0.848% (inactive),
CCN(CC)CC(=O)OCC(=O)[C@@]1(O)CC[C@H]2[C@@H]3CCC4=CC(=O)CC[C@]4(C)[C@H]3[C@@H](O)C[C@@]21C,,-2.19% (inactive),
Oc1ccc(O)cc1,,4.51% (inactive),
CC(=O)[C@H]1CC[C@H]2[C@@H]3CC=C4C[C@@H](O)CC[C@]4(C)[C@H]3CC[C@]12C,inactive,,
NC(=O)c1ncn([C@@H]2O[C@H](CO)[C@@H](O)[C@H]2O)c1N,inactive,,
CN1CCCC(CC2c3ccccc3Sc3ccccc32)C1 (stereo not drawn),,-13.6% (inactive),

SMILES,outcome,"activity change, negative = cytotoxicity",Potency
CCOC(=O)Cn1cccc1-c1nc(-c2ccc(OC)cc2)c(-c2ccc(OC)cc2)s1,,-7.11% (inactive),
COc1ccc(-c2cc(C(F)F)nn2-c2ccc(S(N)(=O)=O)cc2)cc1F,,2.49% (inactive),
COc1ccc2[nH]c(S(=O)Cc3ncc(C)c(OC)c3C)nc2n1 (stereo not drawn),inactive,,
COc1cc(C(=O)OCCCN2CCCN(CCCOC(=O)c3cc(OC)c(OC)c(OC)c3)CC2)cc(OC)c1OC,inactive,,
O=C(Nc1ccc([N+](=O)[O-])cc1Cl)c1cc(Cl)ccc1O,,,1.58 µM (active)
CC(C)C(=O)Nc1cccc(C2CN3CCSC3=N2)c1 (stereo not drawn),,-5.15% (inactive),
CCCCOc1cc(C(=O)NCCN(CC)CC)c2ccccc2n1,,-18.1% (inactive),
COc1ccc(-c2nc3ccc(C4=NNC(=O)CC4C)cc3[nH]2)cc1 (stereo not drawn),,-23.2% (inactive),
CCOC(=O)C1=C(C)NC(C)=C(C(=O)OCC)C1c1ccccc1/C=C/C(=O)OC(C)(C)C,,-8.15% (inactive),
COc1ccc(-n2nc(CCC(=O)N(C)O)cc2-c2ccc(Cl)cc2)cc1,,3.18% (inactive),
CC(C)[C@@H]1CC[C@@H](C)CC1=O,,-12% (inactive),
FC(F)(F)C(F)(F)C(F)(F)C(F)(F)C(F)(F)C(F)(F)C(F)(F)C(F)(F)Br,inactive,,
CCN(CCCc1ccccc1)CCCc1ccccc1,inactive,,
C[N+]1(CC2COC(c3ccccc3)(C3CCCCC3)O2)CCCCC1 (stereo not drawn),,-4.15% (inactive),
O=C(O)CNC(=O)c1ccccc1I,,0.768% (inactive),
CCC(CN)=C(c1ccccc1)c1ccccc1,inactive,,
